Assay results reported in PubChem BioAssay (NCATS).
“And” between values parts separate entries of the source, which are not always exact repeats. Equal values may be shown once. Results filed as inconclusive are left out. Values without a mark were called inactive. The call rests on the fitted dose curve; in most records, active means well fitted activation curve with a large enough effect; inconclusive means small, poorly fitted or top-dose-only effect; inactive means no such curve, though single readings can be large or run the other way.

Each compound was assayed against Cellular tumor antigen p53 (Homo sapiens) (UniProt P04637) (assay: Primary qHTS for small molecule compounds that upregulate eGFP-tagged delta133p53alpha (in N-terminal) cells. (AID 2060322;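 further: series mostly up to about 56 µM; 0% = DMSO vehicle and 100% = reference activator; nearly all actives have a fitted effect of over 75% in size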)). Details: NCI-H358 eGFP-delta133p53alpha fluorescence, 24 h; activation: active compounds read high.
Outline: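 NCI-H358 cells pre-induced 24 h with 10 ng/ml doxycycline to express N-terminal eGFP-delta133p53alpha, then dosed 24 h at 37C without doxycycline; fixed, Hoechst-stained, GFP intensity by laser scanning cytometry, normalized to DMSO (0%) and 57.5 uM 5-azacytidine (100%).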

Chain of Cellular tumor antigen p53 (Homo sapiens) (P04637 whole entry, looked up): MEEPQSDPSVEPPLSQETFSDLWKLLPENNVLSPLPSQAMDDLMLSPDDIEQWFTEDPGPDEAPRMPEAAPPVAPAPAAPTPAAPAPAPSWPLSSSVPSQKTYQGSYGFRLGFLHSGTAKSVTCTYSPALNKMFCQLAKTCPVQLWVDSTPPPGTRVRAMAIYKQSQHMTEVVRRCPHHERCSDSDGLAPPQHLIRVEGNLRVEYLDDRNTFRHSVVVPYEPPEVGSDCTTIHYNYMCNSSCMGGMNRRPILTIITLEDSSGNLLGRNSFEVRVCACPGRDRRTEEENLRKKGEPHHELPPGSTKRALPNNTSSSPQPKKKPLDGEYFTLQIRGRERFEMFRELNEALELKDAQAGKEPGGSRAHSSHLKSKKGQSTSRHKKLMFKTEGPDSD

SMILES | activation
C/C=C(/C)C(=O)O[C@@H]1C[C@@H](OC(=O)CC(C)C)C2(C)C3C(=O)C=C(C)C2C3C1(C)C (stereo partly drawn) | -29%
CC(=O)OCC1OC(OC2COC(OC3COC(OC4C(OC5C(CO)OC(OC6CCC7(C)C(CCC8(C)C7CC=C7C9CC(C)(C)CCC9(C(=O)OC9OC(CO)C(O)C(O)C9OC9OCC(OC%10OCC(O)(CO)C%10O)C(O)C9O)C(O)CC78C)C6(C)C)C(O)C5O)OCC(O)C4O)C(O)C3O)C(O)C2O)C(OC(=O)/C=C/c2ccccc2)C(O)C1OC(C)=O (stereo not drawn) | 11.5%
C=CC(C)(O)C1CC2C3(C)CCCC(C)(C)C3C(O)C(O)C2(C)O1 (stereo not drawn) | -9.82%
CC1=C(C)C(=O)OC(C(C)C2CCC3C4C5OC5C5(O)CC(OC6OC(CO)C(OC7OC(C)C(O)C(O)C7O)C(O)C6O)CC(O)C5(C)C4CCC23C)C1 (stereo not drawn) | 3.57%
C=CC(C)(O)CC/C=C(\C)C(=O)O[C@@H]1[C@@H](O)[C@H](OC(C)(C=C)CC/C=C(\C)C(=O)O)O[C@H](CO)[C@H]1OC(=O)/C(C)=C/CCC(C)(O)C=C (stereo partly drawn) | 9.92%
CC1(C=O)CCCC2(C)C1CCC13CC(CO)C(CCC12)C3 (stereo not drawn) | -9.92%
Cn1ncnc1[C@@H]1c2n[nH]c(=O)c3cc(F)cc(c23)N[C@H]1c1ccc(F)cc1 | -7.14%
C/C(=C\CCC(C)C1CC(O)C2(C)C3CCC4C(C)(C)C(OC5OCC(O)C(O)C5O)CCC45CC35CC(O)C12C)C(=O)O (stereo not drawn) | 17.6%
C=C1C(OC2OC(CO)C(O)C(O)C2O)CC2C(C)(C)C(O)CCC2(C)C1CC/C(C)=C\COC(=O)CC(=O)O (stereo not drawn) | 0.763%
O=S(=O)(c1ccccc1)N(CC(F)(F)F)c1ccc(C(O)(C(F)(F)F)C(F)(F)F)cc1 | -3.67%
CC(C)=C1C[C@@]2(C)C(=CC1=O)CC[C@@H](OC(=O)/C(C)=C/CO)[C@@H]2C | 5.34%
NC(N)=NC(=O)c1cnn(-c2cccc3ncccc23)c1C1CC1 | 25%
Cc1cc2c(cc1N1C(=O)c3cccc4c(CCCO)ccc(c34)C1=O)n(C)c(=O)n2C | 5%
CN=C(N)NCCCCC/C=C(/C)CC(C)C1OC(=O)C(C)C(O)/C=C/C(C)C(O)CC(O)C(C)C(O)CCC(C)C(O)CC2(O)OC(CC(OC(=O)CC(=O)O)CC(O)CC(O)C(C)C(O)/C(C)=C/CCC1C)CC(O)C2O (stereo not drawn) | -19.1%
Cc1ccc([C@@H]2CC=C(C(=O)O)[C@H](c3ccc(C(C)(C)C)cc3)N2S(=O)(=O)c2ccc(C)cc2)cc1 | -26.3%
COc1c(O)cc2c(c1O)[C@@H]1O[C@H](CO)[C@@H](O)[C@H](O)[C@H]1OC2=O | 18% and -2.68%
CC(=C/C(=O)O)/C=C/[C@]1(O)[C@@]2(C)CO[C@]1(C)C[C@H](O[C@@H]1O[C@H](CO)[C@@H](O)[C@H](O)[C@H]1O)C2 | -16.1%
CC(=O)c1cc2c(cc1O)OC(C)(C)C=C2 | 14.3%
CC1(C)CC[C@]2(C(=O)O)CC[C@]3(C)C(=CCC4[C@@]5(C)CC[C@H](O[C@@H]6O[C@H](CO)[C@@H](O)[C@H](O)[C@H]6O[C@@H]6O[C@H](CO)[C@@H](O)[C@H](O)[C@H]6O)[C@@](C)(CO)C5CC[C@]43C)[C@@H]2C1 (stereo partly drawn) | 9.82%
CC(=O)O[C@H]1CC(C)(C)CC2[C@@]13[C@H](O)C[C@]1(C)[C@@]2(CCC2[C@@]4(C)CC[C@H](O[C@@H]5OC[C@H](O[C@@H]6O[C@H](CO)[C@@H](O)[C@H](O)[C@H]6O[C@@H]6OC[C@@H](O)[C@H](O)[C@H]6O)[C@H](O)[C@H]5O[C@@H]5O[C@H](CO)[C@@H](O)[C@H](O)[C@H]5O)C(C)(C)C4CC[C@]21C)O[C@@H]3O (stereo partly drawn) | -7.63%
CC(=O)O[C@@H]1[C@@H](CO)O[C@@](CO)(O[C@H]2O[C@H](COC(=O)/C=C/c3ccccc3)[C@@H](O)[C@H](O)[C@H]2O)[C@H]1O | 2.29%
C=C[C@H]1[C@H](O[C@@H]2O[C@H](CO)[C@@H](O)[C@H](O)[C@H]2O)OC=C2C(=O)N3Cc4c([nH]c5ccccc5c4=O)[C@@H]3C[C@H]21 | 0.893%
CC1=CCC[C@@H]2[C@@](C)(CCc3ccoc3)[C@H](C(=O)O)CC[C@@]12C | 14.3%
